# Source: PubChem BioAssay (NCATS)
# Inconclusive results are not listed. Values without a mark were called inactive. Active and inactive are the calls of the source. Calls come from the whole dose curve; as a rule, active = well fitted cell-killing curve with a large enough effect; inconclusive = small, poorly fitted or top-dose-only effect, or effect the other way; inactive = no such curve, though single readings can be large or run the other way.
# Assay: Quantitative High-Throughput drug screen in 47 multiple myeloma cell lines against the NCATS MIPE library collection: OPM2_DSMZ cell viability assay (AID 1919872); note: nearly all actives have a fitted effect of over 30% in size
# Conditions: OPM2 myeloma viability, CellTiter-Glo ATP luminescence, 48 h; series mostly up to 45.8 µM; viability (% of DMSO): at the top concentration
# Excerpt: PI: Beverly A. Mock Ph.D.
# Laboratory of Cancer Biology and Genetics,
# Center for Cancer Research, National Cancer Institute,
# National Institute of Health, Bethesda, Maryland
# Drug resistance and disease progression are common in multiple myeloma (MM) patients, underscoring the need for new therapeutic combinations. […] We hypothesized that effective combinations would reduce MYC expression and enhance p16 activity. […] These preclinical data identify potentially useful drug combinations for evaluation in drug-resistant MM and reveal potential mechanisms of combined drug sensitivity.
# Described herein is the primary MIPE qHTS used to cherrypick compounds. Validated compounds were then further tested for potential synergistic activiy.
# [1] Peat TJ, Gaikwad SM, Dubois W, Gyabaah-Kessie N, Zhang S, Gorjifard S, Phyo Z, Andres M, Hughitt VK, Simpson RM, Miller MA, Girvin AT, Taylor A, Williams D, D'Antonio N, Zhang Y, Rajagopalan A, Flietner E, Wilson K, Zhang X, Shinn P, Klumpp-Thomas C, McKnight C, Itkin Z, Chen L, Kazandijian D, Zhang J, Michalowski AM, Simmons JK, Keats J, Thomas CJ, Mock BA. Drug combinations identified by high-throughput screening promote cell cycle transition and upregulate Smad pathways in myeloma. Cancer Lett. 2023 Aug 1;568:216284. doi: 10.1016/j.canlet.2023.216284. Epub 2023 Jun 24. PMID: 37356470; PMCID: PMC10408729.
# SEQUENCE No. (e.g., 1, 2, 3, etc.); […] (e.g., Cells, Incubation, Reagent, etc.); VALUE and DESCRIPTION.
# 1; Cells; 5 uL; white, solid bottom 1536-well Greiner assay plate.
# 2; Compounds; 23 nL; Kalypsis pin tool (Wako USA) equipped with a 1536-well pin head to transfer to the assay plates.
# 3; Incubation; 48 hours; 37C incubation.
# 4; Reagent;5uL; CellTiter Glo (Promega).
# 5; Detector; 425V; Luminescence; Viewlux PerkinElmer.
# NOTES (numbers refer to Sequence numbers above)
# 1. The cell-based screening methods employed in this study were like those previously published. Briefly, the corresponding myeloma cell lines were screened in 1,536-well plates with 500 cells, 5-uL per well for inhibition of cell viability (assessed by measuring ATP levels with CellTiterGlo).
# 2. NCATS MIPE 4.0 library of approved and investigational drugs were added using the Kalypsis pin tool. Wells treated with DMSO only for 100% viability and media only wells for 0% viability were used as controls.
# 3. The assay plates were covered and incubated for 48 hours in a 37C, 5% CO2 incubator with controlled humidity.
# 4. After 48 hours, CellTilter-GloTM luminescent substrate mix (Promega) reagent was added to the assay plate and plates we incubated for 5 min at room temperature.
# 5. Signal was measured as median relative luminescence units on a ViewLux (PerkinElmer) multiplate reader.
# [1] Heske CM, Davis MI, Baumgart JT, Wilson K, Gormally MV, Chen L, Zhang X, Ceribelli M, Duveau DY, Guha R, Ferrer M, Arnaldez FI, Ji J, Tran HL, Zhang Y, Mendoza A, Helman LJ, Thomas CJ. Matrix Screen Identifies Synergistic Combination of PARP Inhibitors and Nicotinamide Phosphoribosyltransferase (NAMPT) Inhibitors in Ewing Sarcoma. Clin Cancer Res. 2017 Dec 1;23(23):7301-7311. doi: 10.1158/1078-0432.CCR-17-1121. Epub 2017 Sep 12. PMID: 28899971; PMCID: PMC6636827.
# Potency is the fitted concentration of half-maximal effect.
SMILES,viability (% of DMSO) [%],Potency
O=C1Nc2ccc(I)cc2C1=Cc1cc(Br)c(O)c(Br)c1,99.1,
CC(C)c1onc(-c2c(Cl)cccc2Cl)c1COc1ccc(C=Cc2cccc(C(=O)O)c2)c(Cl)c1,94.9,
CCC(c1ccc(O)cc1)C(CC)c1ccc(O)cc1 (stereo not given),103,
CCN1CCN(c2ccc(Nc3cc(N(C)C(=O)Nc4c(Cl)c(OC)cc(OC)c4Cl)ncn3)cc2)CC1,,0.209 µM (active)
C[C@H](c1ccc(F)cc1CCCC(=O)O)N(c1cc(F)ccc1F)S(=O)(=O)c1ccc(Cl)cc1,,3.32 µM (active)
CS(=O)(=O)c1ccc(C2=C(c3ccccc3)C(=O)OC2)cc1,109,
C[C@@H]1C[C@H]2[C@@H]3CCC4=CC(=O)C=C[C@]4(C)[C@@]3(F)[C@@H](O)C[C@]2(C)[C@@]1(O)C(=O)CO,100,
Cc1ccccc1C(C(=O)NC1CCCCC1)N(C(=O)CNc1ccc(C#N)cc1)c1cccc(F)c1 (stereo not given),92.3,
CCC(=C(CC)c1ccc(O)cc1)c1ccc(O)cc1,,26.4 µM (active)
O=C(O)C1=CO[C@@H](O[C@@H]2O[C@H](CO)[C@H](O)[C@H](O)[C@H]2O)[C@@H]2C(CO)=CC[C@H]12,96.4,
COc1cc(F)c(C(C)C)cc1-c1ccc(C(F)(F)F)cc1CN1C(=O)O[C@H](c2cc(C(F)(F)F)cc(C(F)(F)F)c2)[C@@H]1C,97.1,
Cc1nn(Cc2ccccc2Cl)c(C)c1CN(C)CC(O)COc1ccc(Cl)cc1 (stereo not given),99.2,
COc1cc2ncn(-c3cc(OCc4ccccc4S(C)(=O)=O)c(C#N)s3)c2cc1OC,92.1,
CC(=O)O[C@]1(C(C)=O)CC[C@H]2[C@@H]3C=C(Cl)C4=CC(=O)[C@@H]5C[C@H]5[C@]4(C)[C@@H]3CC[C@@]21C,103,
COc1cc(C=CC(=O)O)ccc1O,114,
O[C@@H](COc1cccc2ncccc12)CN1CCN(C2c3ccccc3[C@@H]3[C@H](c4ccccc42)C3(F)F)CC1 (stereo not given in full),86.2,
CN1c2ccccc2C(=O)N2CCc3c([nH]c4ccccc34)C21 (stereo not given),90.5,
COc1c(C)cnc(Cn2cnc3c(Cl)nc(N)nc32)c1C,,0.187 µM (active)
COc1cc(CNC(=O)CCCCC=CC(C)C)ccc1O,117,
CC(=O)N1CCN(c2ccc(OCc3nn(C)c(C)c3-c3cccc4c(CCCOc5cc(C)c(Cl)c(C)c5)c(C(=O)O)n(Cc5cccnc5)c34)cc2)CC1,89.5,

SMILES,viability (% of DMSO) [%],Potency
CCC(C)SSc1ncc[nH]1 (stereo not given),,5.9 µM (active)
CN(C)CC[C@H](CSc1ccccc1)Nc1ccc(S(=O)(=O)NC(=O)c2ccc(N3CCN(Cc4ccccc4-c4ccc(Cl)cc4)CC3)cc2)cc1[N+](=O)[O-],,16.6 µM (active)
CC1(C)CC(=O)c2c(C(F)(F)F)nn(-c3ccc(C(N)=O)c(NC4CCC(O)CC4)c3)c2C1 (stereo not given),,0.166 µM (active)
CC1(C)C(N(O)C(=O)Nc2ccc(Cl)cc2)N(c2ccc(Cl)cc2)C(=O)N1CC(=O)NN=CC=Cc1ccc([N+](=O)[O-])o1 (stereo not given),,18.7 µM (active)
CCN1C[C@H](C)n2c(c(O)c3c(=O)n(Cc4ccc(F)c(Cl)c4)nc(C(=O)NC)c32)C1=O,83.4,
CSc1cccc(Nc2ncc3cc(-c4c(Cl)cccc4Cl)c(=O)n(C)c3n2)c1,,1.32 µM (active)
COC(=O)[C@H](c1ccccc1Cl)N1CCc2sccc2C1,107,
O=C(Nc1cccc2c(=O)cc(-c3nn[nH]n3)oc12)c1ccc(OCCCCc2ccccc2)cc1,78.8,
CC(C)CN(C[C@H](O)[C@H](Cc1ccccc1)NC(=O)O[C@H]1CCOC1)S(=O)(=O)c1ccc(N)cc1,,18.7 µM (active)
CC(C)N(CCCNC(=O)Nc1ccc(C(C)(C)C)cc1)C[C@H]1O[C@@H](n2cc(Br)c3c(N)ncnc32)[C@H](O)[C@H]1O,,23.5 µM (active)
CCOC(=O)[C@H]1O[C@H]1C(=O)N[C@@H](CC(C)C)C(=O)NCCC(C)C,95.4,
O=C1NC(=O)C(c2cnc3ccccn23)=C1c1cn2c3c(cccc13)CN(C(=O)N1CCOCC1)CC2,,0.0047 µM (active)
CN1CCC[C@H]1CCO[C@](C)(c1ccccc1)c1ccc(Cl)cc1,103,
CC(=O)OCC(=O)[C@@]12OC(C)(C)O[C@H]1C[C@H]1[C@@H]3C[C@H](F)C4=CC(=O)C=C[C@]4(C)[C@@]3(F)[C@@H](O)C[C@@]12C,94.7,
Nc1ccn([C@@H]2O[C@H](CO)[C@@H](O)[C@H]2O)c(=O)n1,115,
Oc1ccc(C=Cc2cc(O)cc(O)c2)cc1,85.9,
COc1cc2c(cc1OC)CC(=O)N(CCCN(C)C[C@H]1Cc3cc(OC)c(OC)cc31)CC2,77.6,
N#CC(c1ccc(Cl)cc1)c1c(Cl)cc(-n2ncc(=O)[nH]c2=O)cc1Cl (stereo not given),84.4,
CN1CCN2c3ncccc3Cc3ccccc3C2C1 (stereo not given),109,
CC(C)(OCc1nn(Cc2ccccc2)c2ccccc12)C(=O)O,101,
